Structures are written as SMILES. In all, about 53,000 compounds went through this assay and about 900 (1.7%) showed an effect of 50% or more. The sample as a whole holds a higher share of strong results than the screen did.

Consider 49 molecules from ChEMBL document CHEMBL3988442, “University of Dundee, Small-Polar-MMV Screening Library” (2021).

The test system of the assay is Mycobacterium tuberculosis. In words: Cornell - Phenotypic assay to identify agents that inhibit growth of Mycobacterium tuberculosis. Type of assay: functional. The arrangement: scale not given: direction of the effect not stated beside the values. As to conditions: 10 mM as filed; unlikely as a test dose.
For the molecule `COc1cccc(CNCc2ccccc2Cl)c1O`, the “Percent Effect” value was -0.8125%.
For `O=C1CCC2(CCN(Cc3cscn3)CC2)CN1CCCO` the value was 5.461%; for `CCc1cc(N(C)Cc2ccncn2)n2nccc2n1`, -22.97%.
With `COc1ccccc1-c1cc(NC(=O)COCC2CC2)[nH]n1`, the “Percent Effect” value is 43.6%.
For `Cc1noc(C)c1CNC(=O)Nc1ccc(N2CCOC2=O)cc1`, the “Percent Effect” value was -58.42%.
The figure for `Cc1nc(Nc2cnccn2)cc(C2CCN(CCO)C2)n1.O=CO` (centres undefined) is -24.26%; for `CC(C)(CC(=O)Nc1cccc(Oc2ccccn2)c1)C(=O)O` it is -19.67%.
The figure for `O=C(Cc1cccnc1)N1CC(Cc2nccc3cc[nH]c23)C1` is 4.598%; for `Cc1cnn(CC2CCCN2CCc2nc3ccccc3c(=O)[nH]2)c1` (centres undefined) it is 106.5%.
For `COc1cc2nc(NCc3cc(C)on3)nc(N)c2cc1OC` the value was -7.413%; for `Cc1ccc(S(=O)(=O)Nc2c(C)nc(N3CCCC3)nc2C)cc1`, 52.33%.
On to `Fc1ccccc1CN1CCC[C@@H](Cn2nnc(-c3cccs3)n2)C1`, for which the “Percent Effect” value was 75.98%.
The figure for `COc1cc(C(=O)N2CC(Oc3ccccc3Cl)C2)ccn1` is 25.67%.
For `CCCN(CC1COc2ccccc2O1)C(=O)CCN1C(=O)CCC1=O` (centres undefined) the value was 17.77%.
For `CC(=O)NCc1ccc(-c2ccccc2C(=O)O)cn1` the value was 56.71%; for `C1CC(CN2C[C@H]3CC[C@@H]2CN(Cc2nnc(C4CC4)o2)C3)C1`, 14.78%.
Turning to `COCc1cccc(NC(=O)N(C)Cc2ncc(C)c(OC)c2C)c1`, the “Percent Effect” value was -1.951%.
For `CC(=O)N1CCCC1c1nc(C)c2c(n1)N(Cc1ccccn1)CCC2` (centres undefined) the value was -10.82%; for `COCCn1ccc(=O)c(OCC(=O)Nc2ccc(OC)cc2)c1C`, 53.75%; for `CN(Cc1ccco1)C(=O)Nc1cc(C(F)(F)F)c[nH]c1=O`, -17.34%.
`Cc1ccc(CN2CCC3(CCCN3C(=O)C(C)C)CC2)o1`: the “Percent Effect” value is recorded as -8.279%.
The figure for `CN1CCN(Cn2nc(-c3cccs3)ccc2=O)CC1` is 17.93%; for `CCc1cc(=O)[nH]c(-n2nc(C3CC3)cc2NC(=O)C2CC2)n1` it is 108.9%.
The figure for `COc1ccccc1CCN(C)C(C)c1nc(-c2cccnc2)no1` (centres undefined) is -40.91%.
The figure for `COCc1nc(C(=O)N2CCCC2c2noc(C)n2)cs1` (centres undefined) is -28.82%.
On to `Cc1cc(CN2CCN(Cc3ccc(C#N)cc3F)CC2)no1`, for which the “Percent Effect” value is given as -3.509%.
The figure for `Cc1oncc1C(=O)N1CCOCC2(CCN(c3ccccn3)C2)C1.O=C(O)C(F)(F)F` (centres undefined) is -11.19%; for `COc1c(C)cnc(CN(C)C(=O)c2cccc(NC(N)=O)c2)c1C` it is 25.72%; for `CCc1nc(C2CCCN2C(=O)c2cc(Cl)c[nH]2)no1` (centres undefined) it is 23.06%.
For `CNC(=O)NCC1CCC2(CCN(C(=O)c3ccccc3)CC2)CO1` (centres undefined) the value was 2.943%; for `CNC(=O)N1CCC(=Cc2ccccc2)CC1`, 50.2%.
For `COC(=O)C(c1cc(F)ccc1F)N(C)C(=O)c1ccccn1` (centres undefined), the “Percent Effect” value is 0.1474%.
The figure for `CCN(CC1CCCO1)C(=O)Nc1cccc(N2CCOCC2)c1` (centres undefined) is 5.45%; for `CN1CCN(C(=O)c2cc(-c3cnc(N4CCCC4)nc3)cn2C)CC1` it is 2.355%.
Turning to `O=C(Nc1ccnn1Cc1ccc(Cl)cc1)C1CCS(=O)(=O)C1` (centres undefined), the “Percent Effect” value worked out at -30.31%.
The figure for `Cc1ccc(CN2CCN(c3ncccc3C(N)=O)CC2CCO)cc1` (centres undefined) is 16.45%; for `CCS(=O)(=O)NCCNc1cc(-n2cccc2)ncn1` it is 13.54%; for `O=C(NCc1cccnc1)C1=NN(c2ccccc2)C(=O)CN1` it is -12.05%.
For `COCC(=O)NC[C@]1(O)CN(Cc2ccc3c(c2)OCCO3)C[C@H]1O` the value was 24.95%; for `Cc1nccn1CCCn1cncc1-c1ccc2c(c1)CCC(C)N2C.Cl` (centres undefined), 54.25%.
The figure for `Cc1cccc(CN2CCC3(CCC(C(=O)N(C)C)O3)CC2)n1` (centres undefined) is 35.49%; for `Cc1ncc2c(n1)C1(CCN(C(=O)C(C)C)CC1)OCC2.Cl` it is 54.97%; for `CCn1cc(CNC(=O)C(C)C)cn1` it is 7.058%.
`CC(=O)N1CCN(c2nc3c(cnn3C(C)(C)C)c(=O)[nH]2)CC1`: the “Percent Effect” value is on record as 26.42%.
The figure for `CCN(CCn1c(=O)oc2ccccc21)CC1CCOCC1` is 48%.
The figure for `Cc1cnn(CC2CCCCN2C(=O)c2ccc3nncn3c2)c1` (centres undefined) is -11.21%; for `FC(F)c1nnc2ccc(N3CCC4(CCOC4)C3)nn12` (centres undefined) it is 23.66%.
For `CC(C)c1nc(S(=O)(=O)Nc2ccnn2C2CCCC2)c[nH]1` the value was 106.1%; for `CCOCC1CN(C(=O)Cc2ccccn2)Cc2cn(C)nc21` (centres undefined), -4.26%.
